This is a sample that favours compounds with a hit; in the whole collection about 6.6% have one here.
KB-V1 cytotox – qHTS assay for MDR1-selective chemotherapeutics: Primary screen using the drug-selected MDR subline cells KB-V1 | KB-V1 MDR cells viability, CellTiter-Glo, 72 h | Potency, µM (top dose mostly 46.1 µM), actives largely listed as cytotoxic | 3.4% of 400,000 active; note: % is set by controls: 0 for no effect and ±100 for the full control effect; nearly all actives have a fitted effect of over 60% in size
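Cells of the MDR subline KB-V1 are plated, dosed with compound at multiple concentrations, and incubated 72 h at 37 degrees C; CellTiter-Glo is then added and luminescence read after 10 min.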
HT1080NT lethal – qHTS for induction of synthetic lethality in tumor cells producing 2HG: qHTS for the HT-1080-NT fibrosarcoma cell line | HT-1080-NT fibrosarcoma viability, CellTiter-Glo ATP luminescence, 48 h | Potency, µM (highest dose often 46.1 µM), for inactives: at the top dose activity, negative = less viability, hits mostly cytotoxic | 1.6% of 360,000 active;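 note: NT is the 2HG producing partner of a matched IDH1 knockdown line; 0% = DMSO-treated cells and -100% = media-only wells without cells; nearly all actives have a fitted effect of over 55% in size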
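HT-1080-NT fibrosarcoma cells (2HG-overproducing), 750 cells/well in RPMI with 5% FBS, dosed after 2 h and incubated 48 h at 37C. CellTiter-Glo luminescence normalized to DMSO and no-cell wells; concentration-response curves fitted and classed.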
KB-3-1 cytotox – qHTS assay for MDR1-selective chemotherapeutics: Primary screen using the parental adenocarcinoma cell KB-3-1. KB-3-1 viability, CellTiter-Glo ATP luminescence, 72 h. Potency, µM (top dose mostly 46.1 µM), most hits filed as cytotoxic. 1.4% of 400,000 active. AID 1347075, 2019; note: % is set by controls: 0 for no effect and ±100 for the full control effect; nearly all actives have a fitted effect of over 60% in size
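KB-3-1 cells, DMEM (no phenol red) + 10% FBS; compound by pin transfer, 72 h, 37 °C. Readout: CellTiter-Glo luminescence after 10 min. Data normalized, curve-fitted.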
HepG2 viability – qHTS for Inhibitors of TGF-b: Cytotox Counterscreen. 0.76% of 410,000 active. Potency, µM (series often up to 46.1 µM), inactives show at the top dose activity change, negative = cytotoxicity, hits mostly cytotoxic. HepG2 CAGA-GFP viability, ATP luminescence, 18 h
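HepG2 CAGA-GFP cells (1000/well, DMEM with 1% FBS) received compound, then TGF-beta at 500 pg/mL final, and were incubated 18 hours at 37 degrees C. Viability was read by CellTiter-Glo luminescence. Media-only wells were set as complete cell-killing and DMSO as no toxicity.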
HT1080 IDH1KD tx – qHTS for induction of synthetic lethality in tumor cells producing 2HG: qHTS for the HT-1080-IDH1KD cell line. HT-1080 IDH1 knockdown viability, ATP luminescence, 48 h. Potency, µM (titrated, usually from 46.1 µM), without a hit: top-dose activity, negative = toxicity, actives largely listed as cytotoxic. 2% of 360,000 active. AID 686971, 2013;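 note: 0% = DMSO wells and -100% = cell-free medium wells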
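After a 2 h attachment period, IDH1KD HT-1080 cells took pin-transferred compound for 48 h at 37 °C; ATP-based luminescence after 10 min room-temperature reagent incubation reported viability.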
TGFb SMAD3 inh – qHTS for Inhibitors of TGF-b; Potency, µM (highest dose often 46.1 µM), inactives show at the top dose activity, negative = inhibition, most hits filed as inhibitors; HepG2 CAGA-GFP TGF-b/SMAD3 reporter, GFP fluorescence, 18 h; TGF-beta stimulated, 500 pg/mL final; 1.2% of 410,000 active; AID 588855, 2011; note: % is set by controls: 0 for no effect and ±100 for the full control effect; nearly all actives have a fitted effect of over 65% in size
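HEPG2 CAGA-GFP reporter cells (1000/well, DMEM with 1% FBS) received compounds, then recombinant TGF-beta at 500 pg/mL final for 18 hours at 37 degrees C. Per-cell GFP summed per well was normalised to unstimulated and stimulated DMSO controls before curve fitting.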
An asterisk follows results filed as active; i = inactive; ? = inconclusive; . = not tested or not shown. Calls come from the whole dose curve; as a rule, active = well fitted curve in the direction sought with a large enough effect; inconclusive = small, poorly fitted or top-dose-only effect, or another doubt; inactive = no such curve, though single readings can be large; an effect the other way counts as inactive or inconclusive. Potency is the fitted concentration of half-maximal effect.

SMILES	KB-V1 cytotox	HT1080NT lethal	KB-3-1 cytotox	HepG2 viability	HT1080 IDH1KD tx	TGFb SMAD3 inh
CCN(CC)c1ccc2nc3c(=O)n(C)c(=O)n(C)c3nc2c1	.	.	.	0%	.	.
COc1ccc(-n2nc(C(=O)N3CCC(C)CC3)c3c4ccccc4n(C)c3c2=O)cc1Cl	i	.	i	-18%	.	-5%
CC(=O)OC1CCC2C3CCC4OC(=O)CCC4C3CCC12C (stereo not drawn)	i	10%	?	-25%	17%	-3%
NC(CC(=O)NC(c1ccccc1)(c1ccccc1)c1ccccc1)C(=O)O (stereo not drawn)	i	5%	i	16%	6%	-9%
CCc1c(C2(O)CCCCC2)[nH]c2ccc(C(F)(F)F)cc12	i	?	?	-110%	-12%	11µM*
CCCOc1ccc(C(=O)C(CN2CCOCC2)c2ccccc2)cc1 (stereo not drawn)	?	18µM*	?	-92%	16µM*	16µM*
Cc1cc(C)cc(NS(=O)(=O)c2ccc(-c3cc(C)no3)cc2)c1	.	.	.	-54%	.	13µM*
COc1ccc(C2Nc3ccccc3C(=O)N2c2ccc(Cl)cc2)cc1COc1ccc(NC(C)=O)cc1 (stereo not drawn)	i	.	?	-18%	.	-5%
CCCCN(C)C(=O)c1ccc2c(c1)N(Cc1cccc(F)c1)C(=O)c1ccccc1S2	?	.	i	-58%	.	?
O=C(Cn1ncc(Cl)c(Cl)c1=O)c1ccc2c(c1)OCCO2	21µM*	?	?	-82%	?	-19%
c1ccc(-c2csc3ncnc(NCCCN4CCOCC4)c23)cc1	8.2µM*	-25%	i	4%	?	7%
O=C(NCC(=O)N1CC=C(c2ccccc2)CC1)c1ccc(OC(F)F)cc1	13µM*	?	?	-2%	-16%	-3%
CCOC(=O)N1CCc2c(sc3c2c(=O)n(Cc2ccccc2)c(=O)n3Cc2cc(C)ccc2C)C1	.	.	.	5%	.	-12%
Cc1ccc(-c2c(C)n3c4c(=O)n(C)c(=O)n(C)c4nc3n2CCCO)cc1	6.5µM*	.	?	-36%	.	?
CCCCCCCC[n+]1c(C)n(-c2ccccc2)c2ccc(NC(C)=O)cc21	i	-17%	4.6µM*	8%	-30%	?
O=C(c1csc2c1CCCC2)N1CCN(c2cccc(C(F)(F)F)c2)CC1	21µM*	-4%	i	-22%	-21%	-14%
O=C(N/N=C/c1ccccn1)c1ccc(Br)cc1	18µM*	-21%	i	-8%	?	?
COc1ccc(CNC(=O)CSc2nc(-c3ccccc3)cc(-c3cccs3)c2C#N)cc1	i	-8%	i	-19%	-17%	-5%
O=C(NC(c1ccc(-c2ccccc2)cc1)c1cnccn1)C1CCN(Cc2ccc(Cl)c(Cl)c2)CC1 (stereo not drawn)	i	-10%	i	-35%	-4%	?
CC1(C)CC(=O)c2cc(-c3nc(-c4ccc(Cl)cc4)cs3)c(=O)n(-c3ccc(Cl)cc3)c2C1	i	.	i	2%	.	22%
CCOC(=O)CNC(=O)C12CC3CC(CC(C3)C1)C2	i	15%	i	-9%	14%	6%
COc1ccc(C(C)=O)cc1COc1ccc(-n2cnnn2)cc1	21µM*	-3%	i	14%	4%	12%
CCC1(C)Cc2c(C#N)c(SC)nc(N3CCOCC3)c2CO1 (stereo not drawn)	i	-4%	i	-10%	-4%	0%
